Reference: publication PMC5540273 (PLoS ONE, 2017)

tested on: CLK2; settings: concentration: 1 μM, replicates: in singlicate; n = 1
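Also: KINOMEscan kinase panel screen.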

SMILES | %Inh [%]
Nc1nccc2scc(-c3ccc4c(c3)CCN4C(=O)Cc3ccccc3)c12 [GSK2576924] | 19
CCC(=O)c1c(-c2ccccc2)c2cc(Cl)ccc2c(=O)n1Cc1cc(S(C)(=O)=O)n(CC(F)F)n1 | 0
O=c1cc(N2CCOCC2)nc2n(Cc3ccc(F)c(Cl)c3)ccn12 [GSK2297099] | 45
Fc1cccc(CSc2nnc(-c3ccc4c(c3)CCO4)o2)c1 | 20
Cc1cccc(-c2nc(Nc3ccc4c(cnn4C)c3)c3ccccc3n2)n1 [GW876731] | 10
COc1cccc(C2=C(Nc3cccc(C(=O)O)c3)C(=O)NC2=O)c1 [SB-390770] | 21
Nc1ncnc2c1ncn2-c1cccc2ccccc12 [SKF-97184] | 3
Nc1ncnc2c1ncn2-c1ccc(Cl)cc1 [AH2635] | 19
COc1cc2ncn(-c3cc(OCc4ccncc4)c(C(N)=O)s3)c2cc1OC [GSK336313] | 5
Cl.c1ccc(Cn2cnc3cc(Nc4ncnc5ccccc45)ccc32)cc1 [GW272142] | 0
C[C@@H]1CC[C@H](C(=O)NC2CCCCC2)CN1c1cc(-c2ccc3c(N)n[nH]c3c2)nc(N)n1 [GSK2291363] | 26
Nc1n[nH]c2ncc(-c3ccccc3)cc12 [SB-517081] | 0
CN1C(=O)C(Nc2cc(Cl)c(O)c(Cl)c2)=C(c2ccc(Cl)cc2)C1=O [SB-404321] | 0
COc1ccc(-c2cc3c(C)nc(N)nc3n([C@H]3CC[C@H](O)CC3)c2=O)cn1 | 0
